# Data from PMC7862700, “An all-to-all approach to the identification of sequence-specific readers for epigenetic DNA modifications on cytosine”.
# Experiments:
# Experiment in all cases: DAPPL (digital affinity profiling via proximity ligation, sequencing); 10 mM Tris-HCl pH 7.5, 50 mM NaCl, 1 mM DTT, 4% glycerol, room temperature, 30 min; GST-TFs on glutathione beads, 16-mer random dsDNA library, 0.1% formaldehyde crosslink after washing; high values mean tight binding
# FEV = molecular target: T1, FEV (Homo sapiens, UniProt Q99581 1-238); settings: protein: recombinant; tags: N-terminal GST; dsDNA, one strand shown
# T1 sequence: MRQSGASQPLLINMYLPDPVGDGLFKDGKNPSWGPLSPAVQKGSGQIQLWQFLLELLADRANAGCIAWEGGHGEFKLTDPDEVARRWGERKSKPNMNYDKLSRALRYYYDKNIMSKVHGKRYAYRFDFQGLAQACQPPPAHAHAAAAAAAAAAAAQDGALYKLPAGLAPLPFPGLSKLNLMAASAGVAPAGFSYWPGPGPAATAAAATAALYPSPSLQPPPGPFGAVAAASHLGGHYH
# How it was run: (§1)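 In yeast, human transcription factors were expressed with a GST fusion, then pulled down on glutathione beads and given DNA barcodes. Pooled with a tag-only sample, they were exposed to 200 nmole of a 16-mer random double-stranded DNA library (Tris/NaCl/DTT/glycerol buffer, room temperature, 30 min), washed, crosslinked with 0.1% formaldehyde, proximity-ligated using BsaI/T4 ligase for 1 h at 37 °C, PCR-amplified and read on an Illumina NextSeq500. Each hexamer's frequency of reads for a factor, divided by the matching frequency for the tag-only sample, gives the binding signal.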
# ETV5 = ETV5 (Homo sapiens, UniProt P41161 1-510); settings: protein: recombinant; tags: N-terminal GST; dsDNA, one strand shown
# How it was run: as §1
# HSF1 = HSF1 (Homo sapiens, UniProt Q00613 1-529); settings: protein: recombinant; tags: N-terminal GST; chain copies: 3; dsDNA, one strand shown
# How it was run: as §1
# SPIC = molecular target: T2, SPIC (Homo sapiens, UniProt Q8N5J4 1-248); settings: protein: recombinant; tags: N-terminal GST; dsDNA, one strand shown
# T2 sequence: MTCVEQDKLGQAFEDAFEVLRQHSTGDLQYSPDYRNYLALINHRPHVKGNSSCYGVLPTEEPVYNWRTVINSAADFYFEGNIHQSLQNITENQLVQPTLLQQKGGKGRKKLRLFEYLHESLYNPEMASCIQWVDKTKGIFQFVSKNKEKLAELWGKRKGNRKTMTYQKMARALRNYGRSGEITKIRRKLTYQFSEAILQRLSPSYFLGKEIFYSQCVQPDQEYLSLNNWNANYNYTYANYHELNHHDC
# How it was run: as §1
# ELF4 = ELF4 (Homo sapiens, UniProt Q99607 1-663); settings: protein: recombinant; tags: N-terminal GST; dsDNA, one strand shown
# How it was run: as §1
# ELK4 = molecular target: T3, ELK4 (Homo sapiens, UniProt P28324-2 1-405); settings: protein: recombinant; tags: N-terminal GST; dsDNA, one strand shown
# T3 sequence: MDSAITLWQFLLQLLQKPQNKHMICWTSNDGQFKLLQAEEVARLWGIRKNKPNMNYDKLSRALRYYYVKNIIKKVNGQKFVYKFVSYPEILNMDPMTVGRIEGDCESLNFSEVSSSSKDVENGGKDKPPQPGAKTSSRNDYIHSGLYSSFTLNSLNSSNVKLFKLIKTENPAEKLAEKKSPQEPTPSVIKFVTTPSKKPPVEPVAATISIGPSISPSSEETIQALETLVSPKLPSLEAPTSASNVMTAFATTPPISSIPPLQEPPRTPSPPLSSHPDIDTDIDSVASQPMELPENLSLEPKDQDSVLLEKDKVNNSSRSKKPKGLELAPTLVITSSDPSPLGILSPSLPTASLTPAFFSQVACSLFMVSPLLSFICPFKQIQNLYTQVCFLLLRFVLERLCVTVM
# How it was run: as §1
# ETV2 = molecular target: T4, ETV2 (Homo sapiens, UniProt O00321 1-342); settings: protein: recombinant; tags: N-terminal GST; dsDNA, one strand shown
# T4 sequence: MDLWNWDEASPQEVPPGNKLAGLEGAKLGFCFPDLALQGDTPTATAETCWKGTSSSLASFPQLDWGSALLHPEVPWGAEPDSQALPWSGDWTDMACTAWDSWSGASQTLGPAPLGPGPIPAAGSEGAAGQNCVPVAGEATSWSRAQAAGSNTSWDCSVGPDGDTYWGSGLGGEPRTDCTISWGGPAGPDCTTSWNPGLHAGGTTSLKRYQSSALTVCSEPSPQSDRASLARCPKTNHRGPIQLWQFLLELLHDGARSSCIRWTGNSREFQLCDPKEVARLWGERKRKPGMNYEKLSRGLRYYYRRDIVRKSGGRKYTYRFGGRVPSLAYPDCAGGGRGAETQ
# How it was run: as §1
# ELF3 = molecular target: T5, ELF3 (Homo sapiens, UniProt P78545 1-371); settings: protein: recombinant; tags: N-terminal GST; dsDNA, one strand shown
# T5 sequence: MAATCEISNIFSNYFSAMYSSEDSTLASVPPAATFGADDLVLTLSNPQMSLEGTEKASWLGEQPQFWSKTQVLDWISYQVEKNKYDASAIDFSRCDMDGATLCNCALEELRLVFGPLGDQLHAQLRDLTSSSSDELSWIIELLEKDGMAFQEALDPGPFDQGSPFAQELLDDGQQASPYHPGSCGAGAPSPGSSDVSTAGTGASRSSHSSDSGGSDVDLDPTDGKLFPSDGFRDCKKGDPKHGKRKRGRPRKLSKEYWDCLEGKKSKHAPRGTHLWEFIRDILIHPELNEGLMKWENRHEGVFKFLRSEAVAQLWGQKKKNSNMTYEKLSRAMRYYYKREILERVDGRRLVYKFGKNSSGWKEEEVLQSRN
# How it was run: as §1
# ETV1 = ETV1 (Homo sapiens, UniProt P50549 1-477); settings: protein: recombinant; tags: N-terminal GST; dsDNA, one strand shown
# How it was run: as §1
# Sequence of ETV1 (P50549 whole entry): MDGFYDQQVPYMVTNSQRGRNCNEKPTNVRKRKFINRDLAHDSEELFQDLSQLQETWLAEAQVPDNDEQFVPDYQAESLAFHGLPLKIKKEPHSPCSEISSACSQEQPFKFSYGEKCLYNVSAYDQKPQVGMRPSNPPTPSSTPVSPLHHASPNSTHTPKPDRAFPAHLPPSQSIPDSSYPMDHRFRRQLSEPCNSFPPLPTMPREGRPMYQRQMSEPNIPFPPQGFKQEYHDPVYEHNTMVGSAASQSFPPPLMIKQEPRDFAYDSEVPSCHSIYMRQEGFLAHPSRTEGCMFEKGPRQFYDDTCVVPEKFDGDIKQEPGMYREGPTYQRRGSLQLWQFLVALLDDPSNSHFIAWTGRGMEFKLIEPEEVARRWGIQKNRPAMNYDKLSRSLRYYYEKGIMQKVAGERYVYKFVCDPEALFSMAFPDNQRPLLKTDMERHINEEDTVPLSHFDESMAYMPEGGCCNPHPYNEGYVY
# Sequence of HSF1 (Q00613 whole entry): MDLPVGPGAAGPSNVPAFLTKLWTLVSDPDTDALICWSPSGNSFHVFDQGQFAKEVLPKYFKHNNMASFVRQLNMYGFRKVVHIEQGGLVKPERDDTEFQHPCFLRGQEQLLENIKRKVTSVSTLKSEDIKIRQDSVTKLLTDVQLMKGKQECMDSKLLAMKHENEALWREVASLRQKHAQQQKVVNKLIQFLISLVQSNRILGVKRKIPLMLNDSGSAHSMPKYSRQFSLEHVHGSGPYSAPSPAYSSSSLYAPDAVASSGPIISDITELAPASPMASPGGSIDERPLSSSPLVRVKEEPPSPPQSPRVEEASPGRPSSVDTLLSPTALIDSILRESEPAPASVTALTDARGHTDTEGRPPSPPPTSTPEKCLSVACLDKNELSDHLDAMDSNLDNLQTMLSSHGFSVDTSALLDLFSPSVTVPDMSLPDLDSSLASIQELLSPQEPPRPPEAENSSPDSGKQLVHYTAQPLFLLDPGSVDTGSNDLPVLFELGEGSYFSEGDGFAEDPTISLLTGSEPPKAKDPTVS
# Sequence of ETV5 (P41161 whole entry): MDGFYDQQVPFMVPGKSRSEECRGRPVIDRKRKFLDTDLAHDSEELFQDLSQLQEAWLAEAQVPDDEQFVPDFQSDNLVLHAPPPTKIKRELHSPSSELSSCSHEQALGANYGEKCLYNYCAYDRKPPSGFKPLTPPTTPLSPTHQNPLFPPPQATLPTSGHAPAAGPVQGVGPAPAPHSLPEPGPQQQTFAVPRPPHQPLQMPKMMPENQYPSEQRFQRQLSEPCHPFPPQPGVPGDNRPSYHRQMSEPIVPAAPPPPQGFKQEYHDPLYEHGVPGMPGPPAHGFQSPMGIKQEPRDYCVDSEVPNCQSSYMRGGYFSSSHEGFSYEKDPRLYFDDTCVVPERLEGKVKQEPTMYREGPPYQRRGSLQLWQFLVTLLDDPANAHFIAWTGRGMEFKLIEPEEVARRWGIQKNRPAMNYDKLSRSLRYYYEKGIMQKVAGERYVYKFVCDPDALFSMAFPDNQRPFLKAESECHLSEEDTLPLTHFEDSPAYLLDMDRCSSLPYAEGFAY
# Sequence of ELF4 (Q99607 whole entry): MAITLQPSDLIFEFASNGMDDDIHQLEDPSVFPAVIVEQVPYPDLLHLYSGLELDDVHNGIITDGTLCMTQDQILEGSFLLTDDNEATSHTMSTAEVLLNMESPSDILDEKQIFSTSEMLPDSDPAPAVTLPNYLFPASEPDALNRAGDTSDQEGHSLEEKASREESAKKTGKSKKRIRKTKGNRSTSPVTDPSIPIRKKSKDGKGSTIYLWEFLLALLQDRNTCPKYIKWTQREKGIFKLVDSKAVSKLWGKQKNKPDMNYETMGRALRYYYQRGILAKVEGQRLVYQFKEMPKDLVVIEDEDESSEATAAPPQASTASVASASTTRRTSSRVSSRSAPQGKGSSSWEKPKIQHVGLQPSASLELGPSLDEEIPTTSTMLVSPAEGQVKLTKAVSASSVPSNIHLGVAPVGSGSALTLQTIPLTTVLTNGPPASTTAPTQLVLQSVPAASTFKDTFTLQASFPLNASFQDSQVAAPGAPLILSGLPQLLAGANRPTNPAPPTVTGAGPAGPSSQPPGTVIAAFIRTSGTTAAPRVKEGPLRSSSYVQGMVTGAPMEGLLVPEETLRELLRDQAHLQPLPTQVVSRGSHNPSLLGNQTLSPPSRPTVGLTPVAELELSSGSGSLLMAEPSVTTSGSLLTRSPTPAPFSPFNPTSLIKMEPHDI
sequence,measurement,setting,value
TGTACC,binding signal,FEV,"1.38 fold enrichment (6-mer frequency, TF over GST control)"
same,binding signal,ETV5,"1.4 fold enrichment (6-mer frequency, TF over GST control)"
same,binding signal,HSF1,"1.03 fold enrichment (6-mer frequency, TF over GST control)"
same,binding signal,SPIC,"1.39 fold enrichment (6-mer frequency, TF over GST control)"
same,binding signal,ELF4,"1.26 fold enrichment (6-mer frequency, TF over GST control)"
same,binding signal,ELK4,"1.39 fold enrichment (6-mer frequency, TF over GST control)"
same,binding signal,ETV2,"1.35 fold enrichment (6-mer frequency, TF over GST control)"
same,binding signal,ELF3,"1.38 fold enrichment (6-mer frequency, TF over GST control)"
same,binding signal,ETV1,"1.37 fold enrichment (6-mer frequency, TF over GST control)"
